Measured values from PubChem BioAssay (Tox21).
Inconclusive results are not listed. Unmarked numbers belong to inactive results. The call rests on the fitted dose curve.

biological target: Progesterone receptor (Homo sapiens) (UniProt P06401); assay: qHTS assay to identify small molecule agonists of the progesterone receptor (PR) signaling pathway (AID 1346784); conditions: PR-UAS-bla HEK293T, beta-lactamase FRET ratio, 16 h; series mostly up to 92.4 µM; activation: at the top concentration; further: nearly all actives have a fitted effect of over 30% in size
Source text: U.S. Tox21 Program National Center for Advancing Translational Sciences [NCATS] NIH Chemical Genomics Center [NCGC] U.S. Environmental Protection Agency [EPA] National Institutes of Environmental Health Sciences [NIEHS] National Toxicology Program [NTP] U.S. Food and Drug Administration [FDA] […] Endocrine disrupting chemicals (EDCs) and their interactions with steroid hormone receptors like PR causes disruption of normal endocrine function. To identify the compounds that activate PR signaling, a PR-UAS-bla GripTite cell line i.e. PR-UAS-bla HEK 293T (Invitrogen, Carlsbad, CA, USA) containing a beta-lactamase reporter gene under the control of an Upstream Activator Sequence (UAS) was used to screen Tox21 10K compound library.
Tox21 Assay Protocol Summary: PR-UAS-bla HEK 293T cells were dispensed at 3,000 cells/5 uL of assay medium containing 2% charcoal stripped FBS per well into black wall/clear-bottom 1536-well plates using a Multidrop Combi (ThermoFisher Scientific, Waltham, MA) dispenser. After the assay plates were incubated at a 37C and 5% CO2 for 6hr, 23 nL of compounds dissolved in DMSO, positive controls or DMSO only was transferred to the assay plate by a Pintool station (Kalypsys, San Diego, CA). The plates were incubated at 37C and 5% CO2 for 16hr. Then 1 uL of LiveBLAzer B/G FRET substrate was added using a BioRAPTR FRD (Flying Reagent Dispenser, Aurora Discovery, San Diego, CA). After the plates were incubated at room temperature for 2 hours, fluorescence intensity was measured by an Envision plate reader (PerkinElmer, Shelton, CT).
On the % scale 0 is the no-effect control and ±100 the full control effect.

Progesterone receptor (Homo sapiens), sequence (P06401 whole entry, looked up): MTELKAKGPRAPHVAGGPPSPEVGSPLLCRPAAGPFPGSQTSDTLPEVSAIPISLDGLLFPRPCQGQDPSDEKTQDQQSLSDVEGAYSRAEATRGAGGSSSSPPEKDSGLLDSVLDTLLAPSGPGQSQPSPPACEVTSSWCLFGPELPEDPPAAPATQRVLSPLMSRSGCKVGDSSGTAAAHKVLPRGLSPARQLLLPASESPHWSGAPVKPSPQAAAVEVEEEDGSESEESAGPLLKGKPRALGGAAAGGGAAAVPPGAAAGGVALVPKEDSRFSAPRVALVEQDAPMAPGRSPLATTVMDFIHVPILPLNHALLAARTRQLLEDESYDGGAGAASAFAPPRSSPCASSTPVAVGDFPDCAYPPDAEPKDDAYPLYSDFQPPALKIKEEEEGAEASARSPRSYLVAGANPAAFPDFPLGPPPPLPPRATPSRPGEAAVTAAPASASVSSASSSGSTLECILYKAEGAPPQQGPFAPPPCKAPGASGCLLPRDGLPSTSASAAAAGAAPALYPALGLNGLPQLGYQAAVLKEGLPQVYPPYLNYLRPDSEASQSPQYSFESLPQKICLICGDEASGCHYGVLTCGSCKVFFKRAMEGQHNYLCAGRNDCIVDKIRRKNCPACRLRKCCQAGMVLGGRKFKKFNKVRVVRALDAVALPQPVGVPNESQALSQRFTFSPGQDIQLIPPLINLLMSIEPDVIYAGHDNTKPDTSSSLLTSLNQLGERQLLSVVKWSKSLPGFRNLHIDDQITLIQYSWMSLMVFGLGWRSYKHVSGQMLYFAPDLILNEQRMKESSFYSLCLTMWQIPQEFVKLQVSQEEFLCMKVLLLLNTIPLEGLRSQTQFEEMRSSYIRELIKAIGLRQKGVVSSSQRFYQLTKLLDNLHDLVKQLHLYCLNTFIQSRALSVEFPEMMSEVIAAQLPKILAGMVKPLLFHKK

SMILES	activation
CCN(O)CC	-1.39%
CCN(CCCc1ccccc1)CCCc1ccccc1	-4.08% [at 42.5 µM]
COc1cc2c(cc1N)oc1ccccc12	-1.4%
Cc1ccc([N+](=O)[O-])c(N)c1	-12.6%
C1CCOC1	0.482%
N#CSCC(=O)O	0.814% [at 42.5 µM]
CC(C)Nc1nc(N)nc(Cl)n1	-1.22%
C1CSCCS1	0.466%
COC(=O)c1ccc2cc(C(=O)OC)ccc2c1	2.44% [at 19 µM]
CCOc1ccc(OCC)c(Cl)c1	-0.22%
O=C1CCCCC1C1CCCCC1 (stereo not given)	-0.941%
CN1C(=O)CC(c2ccccc2)C1=O (stereo not given)	-0.582% [at 42.5 µM]
CC(C)O	-0.482%
OCCN(CCO)CCN(CCO)CCO	3.58%
CC(C)C1=CC2=CC[C@@H]3[C@](C)(CCC[C@@]3(C)C(=O)O)[C@H]2CC1	2.4%
CCN(CC)C(=O)N(CC)CC	-0.398%
CCCCCCOc1ccc(N)cc1	-4.46%
CC(C)(C)c1ccc(OC(=O)c2ccccc2O)cc1	3.25%
CCOC(=O)C(Br)c1ccccc1 (stereo not given)	-0.852%
CC(C)C(=O)OCC(C)(C)C(O)C(C)C (stereo not given)	0.156%

SMILES	activation
CC(C)(CO)[C@@H](O)C(=O)NCCC(=O)O	-0.877%
CCC(=O)c1ccc2c(c1)N(CCCN(C)C)c1ccccc1S2	-6.29% [at 42.5 µM]
CC(C)C[C@H](NC(=O)OCC1c2ccccc2-c2ccccc21)C(=O)O	-4.71%
C=Cc1ccccc1	-1.23%
C=CC(C)(O)CC/C=C(\C)CCC=C(C)C (stereo not given)	3.29%
O=C(C(Cl)Cl)N1CCOC12CCCCC2	-3.24%
CN1CCN(C2=Nc3ccccc3Oc3ccc(Cl)cc32)CC1	-3.29% [at 42.5 µM]
O=[N+]([O-])c1nccn1CO[C@@H](CO)[C@H](O)CO	-0.0825% [at 42.5 µM]
c1ccc(CN(CC2=NCCN2)c2ccccc2)cc1	-2.9% [at 42.5 µM]
O=C(O)[C@@H](O)[C@H](O)[C@H](O)[C@@H](O)C(=O)O	0.0965% [at 42.5 µM]
CNCCC(Oc1ccccc1OC)c1ccccc1 (stereo not given)	-5.21% [at 42.5 µM]
CCCNC(C)C(=O)Nc1c(C)csc1C(=O)OC (stereo not given)	-0.0368% [at 42.5 µM]
Cc1cc(S(=O)(=O)O)c(N)cc1Cl	1.98%
CCC(=O)Nc1ccc(O)cc1	-1.27% [at 42.5 µM]
CC(C)C(=O)OC/C=C/c1ccccc1	-1.11%
O=C1N(c2ccccc2)c2ccccc2C1(Cc1ccncc1)Cc1ccncc1	1.34% [at 42.5 µM]
C[C@@H](N)C(=O)O	2.83% [at 42.5 µM]
O=C(Cl)c1cccc([N+](=O)[O-])c1	0.101%
O=C1C=CC(=O)O1	-0.386%
CCCCOc1cc(C(=O)NCCN(CC)CC)c2ccccc2n1	-0.753% [at 42.5 µM]
